Test systems include T-47D breast; BT-549 breast; MDA-MB-435 melanoma; SW-620 colon; MCF7 breast; HCT-116 colon; HCC-2998 colon; KM12 colon.
Common to all, as to assay: NCI-60 one-dose screen, 48 h (100 = growth as untreated, 0 = no growth, -100 = all killed)
Holding throughout (settings): 10 µM unless noted

About 83,000 compounds went through this panel and 20% of them were active in at least one assay; those are over-represented in the sample as a whole.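 48-hour exposure, single concentration, 96-well plates; percent growth endpoint where 0 means no net growth. Active: below 10.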 Values without a mark were called inactive. Active and inactive are the calls of the source.

As for `CS(=O)(=O)C1=CN(CCO)C(=O)N2CCCN=C12`, the growth is 102% in the experiment on T-47D breast; 102% in the experiment with BT-549 breast; 102% in the experiment on MDA-MB-435 melanoma; 93.4% in the experiment with SW-620 colon; 104% with MCF7 breast; 97% in the experiment on HCT-116 colon. Also, the growth is 98.6% in the experiment on HCC-2998 colon and 105% in the experiment on KM12 colon.
With `CCc1nc2c(=O)[nH]cnc2o1`, the growth is 105% with T-47D breast; 102% in the experiment on BT-549 breast; 110% in the experiment with MDA-MB-435 melanoma; 106% in the experiment with SW-620 colon; 96.4% with MCF7 breast; 103% in the experiment on HCT-116 colon. Also, the growth with HCC-2998 colon is 109%; in the experiment on KM12 colon it was 110%.
Regarding `CCSc1nc(NC)c2cc(-c3ccc(C(F)(F)F)cc3)ccc2n1`, the growth in the experiment on T-47D breast was 91.4%; in the experiment on BT-549 breast it was 94.4%; in the experiment on MDA-MB-435 melanoma, 102%; with SW-620 colon, 105%; with MCF7 breast it was 92.8%; in the experiment on HCT-116 colon it was 96.9%. In addition, the growth with HCC-2998 colon was 111%; in the experiment with KM12 colon it was 103%.
With `CC1=C(CCC(C)N(C)Cc2ccc(OCCCN3CCCC3)cc2)C(C)(C)CCC1` (configuration not stated), the growth was -43.1% (active) in the experiment on T-47D breast; 55.6% in the experiment on BT-549 breast; -77.9% (active) in the experiment on MDA-MB-435 melanoma; 21.3% in the experiment with SW-620 colon; -33.3% (active) in the experiment with MCF7 breast; 10.7% in the experiment on HCT-116 colon. Besides, the results for the growth in the experiment with HCC-2998 colon and in the experiment with KM12 colon were -31% (active) and 27.6%, respectively.
Take `O=C(Cn1c(=O)sc2ccccc21)NNS(=O)(=O)c1ccccc1[N+](=O)[O-]`: the growth in the experiment on T-47D breast was 105%; in the experiment with BT-549 breast it was 116%; with MDA-MB-435 melanoma, 98.5%; in the experiment on SW-620 colon, 103%; in the experiment on MCF7 breast, 96.5%; in the experiment on HCT-116 colon it was 107%. Moreover, the growth is 107% with HCC-2998 colon and 99.9% with KM12 colon.
Regarding `N#Cc1c(-c2cccs2)cc(-c2cccnc2)[nH]c1=O`, the growth was 103% with T-47D breast; 102% with BT-549 breast; 102% in the experiment on MDA-MB-435 melanoma; 101% in the experiment on SW-620 colon; 92.4% in the experiment with MCF7 breast; 104% in the experiment with HCT-116 colon. The growth with HCC-2998 colon was 114%; with KM12 colon, 106%.
As for `COc1cnc2c(c1)C(=O)c1c-2n(CCCNCCO)c(=O)c2ccncc12`, the growth is -4.8% (active) in the experiment with T-47D breast; 19% in the experiment on BT-549 breast; 5.96% (active) with MDA-MB-435 melanoma; 9.91% (active) with SW-620 colon; 0.768% (active) in the experiment with MCF7 breast; -49.8% (active) with HCT-116 colon. For the same compound, the growth with HCC-2998 colon is 26.4%; in the experiment with KM12 colon, 6.99% (active).
Turning to `CCOP(=O)(OCC)c1nc(-c2ccccc2)oc1NCc1cccnc1`, the growth in the experiment with T-47D breast was 85.5%; in the experiment on BT-549 breast, 111%; with MDA-MB-435 melanoma, 104%; in the experiment with SW-620 colon, 101%; in the experiment on MCF7 breast, 103%; with HCT-116 colon, 102%. In addition, the values for the growth in the experiment with HCC-2998 colon and with KM12 colon were 106% and 111%, respectively.
Take `CN(CCOc1ccc(C#N)cc1)CCOc1ccc(C#N)cc1`: the growth with T-47D breast was 79.9%; with BT-549 breast, 91.3%; with MDA-MB-435 melanoma it was 86.3%; with SW-620 colon it was 57.8%; in the experiment on MCF7 breast, 211%; with HCT-116 colon, 66.2%. Further, in the experiment with KM12 colon, the growth was 71.4%.
With `O=Nc1c(-c2c(O)[nH]c3ncccc23)[nH]c2ccccc12`, the growth in the experiment with T-47D breast is 49.1%; in the experiment on BT-549 breast, 45.2%; in the experiment on MDA-MB-435 melanoma, 72.6%; in the experiment on SW-620 colon, 62.8%; in the experiment with MCF7 breast it was 67.8%; in the experiment on HCT-116 colon, 36.9%. The growth in the experiment on KM12 colon was 15%.
As to `Nc1c(C(=O)Nc2ccccc2Cl)sc2nc3c(cc12)C(O)CCC3` (configuration not stated), the growth was 38.6% in the experiment on T-47D breast; 52.1% in the experiment with BT-549 breast; 1.93% (active) in the experiment with MDA-MB-435 melanoma; 49.3% with SW-620 colon; 24.4% in the experiment on MCF7 breast; 29.3% in the experiment with HCT-116 colon. The growth with HCC-2998 colon is 64.3%; in the experiment on KM12 colon it was 31.9%.
On to `Cc1ccc(Cl)cc1Nc1nc(C(F)(F)F)ccc1C(=O)N/N=C/c1cccnc1`, for which the growth was 32.9% with T-47D breast; 36.7% with BT-549 breast; 39.5% with MDA-MB-435 melanoma; 22.7% in the experiment with SW-620 colon; 11.7% in the experiment on MCF7 breast; 25% in the experiment with HCT-116 colon. Further, in the experiment with KM12 colon, the growth was 34.7%.
Take `O=C(O)/C(=C\c1ccc(Cl)cc1)c1ccc(Cl)cc1`: the growth is 95.9% with T-47D breast; 82% in the experiment with BT-549 breast; 97.2% with MDA-MB-435 melanoma; 106% in the experiment on SW-620 colon; 92.9% with MCF7 breast; 98.1% in the experiment on HCT-116 colon. For the same compound, in the experiment on KM12 colon, the growth is 97.6%.
For the compound `NC(=O)c1c(NC(=O)c2ccccc2)sc2c1CCC(=O)C2`, the growth was -9.93% (active) in the experiment with T-47D breast; 9.17% (active) in the experiment with BT-549 breast; 8.22% (active) with MDA-MB-435 melanoma; 15.5% in the experiment with SW-620 colon; 4.2% (active) in the experiment on MCF7 breast; 8.7% (active) with HCT-116 colon. For the same compound, in the experiment on KM12 colon, the growth was 5.17% (active).
As for `C=CCc1c2c(c(OC)c3ccoc13)C(=O)/C(=C/c1ccccc1OC)O2`, the growth in the experiment on T-47D breast was 59.8%; in the experiment with BT-549 breast, 46.1%; with MDA-MB-435 melanoma it was 47.8%; with SW-620 colon, 47.2%; in the experiment with MCF7 breast it was 32.6%; in the experiment with HCT-116 colon, 21.4%. Moreover, the growth with KM12 colon was 46.8%.
For `CCOC(=O)C1=NN(c2ccccc2)C(=O)/C1=C\N1C(=O)CC(=O)NC1=S`, the growth is 85.9% with T-47D breast; 101% in the experiment with BT-549 breast; -22.1% (active) in the experiment on MDA-MB-435 melanoma; 93.7% in the experiment on SW-620 colon; 102% in the experiment with MCF7 breast; 101% in the experiment on HCT-116 colon. Besides, the growth was 112% in the experiment with HCC-2998 colon and 99.4% in the experiment with KM12 colon.

Values taken from PubChem BioAssay (NCI).
